Assay results reported in paper PMC4336329 (PLoS ONE, 2015).
The campaign covered roughly 310,000 compounds. About 14,000 (4.5%) showed an effect of 50% or more. Effects have a minus sign here. The list comes from a sample in which strong results are over-represented; it also holds similar structures and randomly drawn compounds.

Target: human ether-à-go-go-related gene (hERG) potassium channel (human, UniProt Q12809)
Experiment: primary screen, population patch clamp on CHO cells stably expressing hERG; higher = less effect of the substance
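Further: peak tail current of the secondary pulse compared with the same well before compound.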

human ether-à-go-go-related gene (hERG) potassium channel, sequence (Q12809 whole entry, looked up): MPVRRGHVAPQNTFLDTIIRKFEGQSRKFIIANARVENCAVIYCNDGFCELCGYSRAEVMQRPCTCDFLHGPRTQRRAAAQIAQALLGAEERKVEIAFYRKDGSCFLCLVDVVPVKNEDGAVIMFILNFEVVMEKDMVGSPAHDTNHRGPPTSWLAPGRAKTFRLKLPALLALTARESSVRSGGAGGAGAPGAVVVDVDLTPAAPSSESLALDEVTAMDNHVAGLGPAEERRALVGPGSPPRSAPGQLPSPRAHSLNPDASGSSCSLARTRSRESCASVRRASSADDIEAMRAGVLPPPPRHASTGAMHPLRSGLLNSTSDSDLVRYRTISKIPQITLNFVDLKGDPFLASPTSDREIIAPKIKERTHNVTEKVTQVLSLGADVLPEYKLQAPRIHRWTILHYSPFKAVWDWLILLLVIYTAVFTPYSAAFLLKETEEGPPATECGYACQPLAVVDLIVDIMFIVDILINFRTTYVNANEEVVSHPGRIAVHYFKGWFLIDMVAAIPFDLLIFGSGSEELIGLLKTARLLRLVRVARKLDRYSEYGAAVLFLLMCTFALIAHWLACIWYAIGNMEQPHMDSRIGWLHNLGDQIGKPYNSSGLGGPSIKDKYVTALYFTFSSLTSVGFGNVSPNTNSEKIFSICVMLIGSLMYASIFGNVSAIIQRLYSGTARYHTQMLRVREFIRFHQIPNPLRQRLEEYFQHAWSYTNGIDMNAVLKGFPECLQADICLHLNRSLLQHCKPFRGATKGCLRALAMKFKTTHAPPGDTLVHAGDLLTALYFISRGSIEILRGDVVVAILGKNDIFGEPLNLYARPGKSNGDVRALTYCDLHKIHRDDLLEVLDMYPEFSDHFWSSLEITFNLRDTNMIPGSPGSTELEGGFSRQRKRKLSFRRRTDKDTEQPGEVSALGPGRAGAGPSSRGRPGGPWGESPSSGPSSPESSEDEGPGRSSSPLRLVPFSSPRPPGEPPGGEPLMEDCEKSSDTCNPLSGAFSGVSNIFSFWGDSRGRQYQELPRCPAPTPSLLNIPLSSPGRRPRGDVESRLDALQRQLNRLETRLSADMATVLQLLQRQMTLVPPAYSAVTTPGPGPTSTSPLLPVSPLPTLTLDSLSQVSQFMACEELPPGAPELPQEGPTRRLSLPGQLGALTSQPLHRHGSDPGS

SMILES	hERG current change (%, negative = inhibition) at 10uM [%]
COc1cc(-c2ccc(NC(=O)NC3CC3)c(OC)c2)ccc1NC(=O)NC1CC1	27.9
C/C(=N\NC(=O)C1CC1)c1ccc(OC(F)F)cc1	9.94
O=C(c1cc(-c2ccc(Cl)cc2)n(-c2cc(Cl)ccc2Cl)n1)N1CCOCC1	-68.9
CN(C)C1=NCCN1CC1CCCCCC1	-3.28
CC1=C(C)CC(C(=O)Nc2cccc(Cl)c2)C(C(=O)O)C1 (stereo not drawn)	9.8
CCOc1ccc(NC(=O)NCCCn2c(C)nc3cc(C)c(C)cc32)cc1	-55.5
CCCn1ncc(CN2CCC(N3CCC(C(=O)N4CCOCC4)CC3)CC2)c1C	14.4
Cc1ccc(-c2c[n+](CC(=O)c3ccc(Br)cc3)c3n2CCCCC3)cc1.[Br-]	-61.4
CCOC(=O)C1CCN(C(=O)CCn2c(=O)c3cccn3c3cccnc32)CC1	-33.2
Cc1nc2ccc(NC(=O)Cc3cccs3)cc2s1	11
CC(C)(C)N1CC(c2nc3ccccc3n2CCOc2ccccc2)CC1=O (stereo not drawn)	-26.1
CCOC(=O)C1CCN(C(=S)NC2CC3C=CC2C3)CC1 (stereo not drawn)	-54.3
COC(=O)c1cccc(NC(=S)N2CCN(c3ccccc3F)CC2)c1	5.71
O=C(Cn1ncc2c3ccccc3n(Cc3ccccc3)c2c1=O)NC1CCCC1	10.1
COc1ccc(-n2c(-c3ccc(Br)cc3)nc(=S)c3c2CCCC3)cc1	-1.32
Cl.O=C(c1ccco1)N1CCN(C(c2ccc(F)cc2)c2nnnn2Cc2cccs2)CC1 (stereo not drawn)	-57
CCOc1ccc(NC(=O)NCC2CCN(Cc3ccc(F)cc3)CC2)cc1	-76.4
COc1cc(NC(=O)c2ccc(F)cc2)c(OC)cc1Cl	3
Cc1ccc(SCCN2CCN(CCc3ccccc3)CCC2=O)cc1	-69.6
COc1ccccc1/C=C/C(=O)Nc1nc(N)n(-c2ccccc2)n1	-33.8
O=C1C2C3C=CC(C4CC34)C2C(=O)N1c1cc(Cl)ccn1 (stereo not drawn)	2.55
CC1(c2ccccc2)NC(=O)N(CC(=O)Nc2cc(S(=O)(=O)N3CCOCC3)ccc2Cl)C1=O (stereo not drawn)	-7.82
CCCCCn1c(-c2ccco2)nc2nc3ccccc3nc21	-67.5

SMILES	hERG current change (%, negative = inhibition) at 10uM [%]
O=C(NCc1ccc(F)cc1)C1CCCN(S(=O)(=O)c2cccc3nonc23)C1 (stereo not drawn)	19.6
CCC(CC)NCc1ccc2c(c1)c1ccccc1n2CC.O=C(O)C(=O)O	-28.5
CN1CCN(c2ccccc2NC(=O)c2ccc(N3CCCC3)c([N+](=O)[O-])c2)CC1	-48.5
CC1CCCCN1C(=O)c1ccc(COc2ccc([N+](=O)[O-])cc2)o1 (stereo not drawn)	-69.9
COc1ccc(C(=O)Nc2ccc(N3CCN(C(=O)c4ccccc4)CC3)cc2)cc1[N+](=O)[O-]	-67.2
CCS(=O)(=O)Nc1ccc(-c2nnc(SCC(=O)c3ccc(NC(C)=O)c(OC)c3)o2)cc1	-23.8
Cl.Clc1cccc(-c2ccc(CNCCCN3CCOCC3)o2)c1	-58.3
Cc1ccc(S(=O)(=O)N(C)C)cc1NC(=O)C1CCC1	12.2
C=CCNC(=O)C1CCN(S(=O)(=O)c2ccccc2)CC1	-2.98
CN(C)CCN=Cc1c(O)n(CCC2=CCCCC2)c(=O)[nH]c1=O	-24.2
Cc1ccc(S(=O)(=O)N(CCC#N)CCN2CCCC2)cc1	-21.9
O=C(Cc1ccc(S(=O)(=O)N2CCOCC2)s1)OCc1ccc(Cl)cc1	-20.1
O=S(=O)(c1ccc(N2CCOCC2)c(Cl)c1)N1CCOCC1	15.5
COc1cc2c(cc1OC)C(C)N(C(=O)CCN1C(=O)C3C4C=CC(C4)C3C1=O)CC2 (stereo not drawn)	16
COc1ccc(CCn2c(=N)c(C(=O)N3CCN(C)CC3)cc3c(=O)n4ccccc4nc32)cc1	-76.2
Cc1csc(Nc2ccc(Cl)cc2)[n+]1-c1ccc(Cl)cc1.[Br-]	14.9
C=CCn1c(SCC(=O)NC2CCCC2)nc2sc(C)cc2c1=O	-5.84
c1ccc(-n2ncc3c(NCc4ccccn4)ncnc32)cc1	0.854
Cc1ccc(C(=O)N/C(=C/c2ccc(-c3ccc(Br)cc3)o2)C(=O)NC2CCS(=O)(=O)C2)cc1 (stereo not drawn)	-6.35
CCC(CC(C)(C)O)C(=O)NNC(=S)Nc1ccccc1 (stereo not drawn)	5.73
Cc1nn(Cc2ccc(Cl)cc2Cl)c(C)c1NC(=O)C1C2CCC(O2)C1C(=O)O (stereo not drawn)	-9.88
CCOC(=O)C1=c2/c(=C/c3ccncc3)c(N)c(C(=O)OC)n2C(=O)C(c2ccncc2)S1 (stereo not drawn)	1.36
O=C(NC1CCCCCC1)c1c(O)c2ccccc2[nH]c1=O	8.34

SMILES	hERG current change (%, negative = inhibition) at 10uM [%]
O=C(NC(=S)Nc1ccccn1)c1ccc([N+](=O)[O-])cc1	-11.9
O=C(Nc1nc(-c2cc(Cl)sc2Cl)cs1)c1ccc(Br)s1	-6.05
O=C(CSc1nnc(COc2cccc3ccccc23)o1)N1c2ccccc2CCc2ccccc21	7.68
O=C(OC(c1ccccc1)c1nccc2ccccc12)c1cc([N+](=O)[O-])cc([N+](=O)[O-])c1 (stereo not drawn)	22.9
CC1(C)N=C(N)NC(Nc2ccccc2Cl)=N1	20.9
COc1ccc(C(=O)N2CCCCC2)cc1S(=O)(=O)Nc1cccc(C(=O)O)c1	6.94
COc1ccc(C2CC(=O)C3=C(C2)Nc2ccccc2N(C(C)=O)C3c2ccco2)cc1 (stereo not drawn)	-35.8
COc1cccc(NC(=O)C2C3C=CC(O3)C2C(=O)O)c1 (stereo not drawn)	10.6
Cc1ccccc1C(=O)Nc1ccc2nc3n(c(=O)c2c1)CCC3	-9.1
CC(=O)c1ccc(C(=O)N2CCC(CO)(Cc3cccc(C(F)(F)F)c3)CC2)cc1	-74.6
CN1CCN(c2ccc(Cl)cc2NC(=O)/C=C/c2cccc(F)c2)CC1	-69.9
COc1ccc2nc(N3CCOCC3)cc(C)c2c1	-0.452
O=C(NC(=O)c1ccc(F)cc1)Nc1nc(-c2cccs2)cc(C(F)(F)F)n1	12.2
Cl.N[C@@H]1C[C@H]1c1ccccc1	14
CCOC(=O)c1c(NC(=O)CSc2nnc(-c3ccccc3)n2CC)sc(C(C)=O)c1C	-31
O=C(c1ccccc1)N(Cc1cccnc1)C1(C(=O)Nc2ccccc2)CCCCC1	5.29
CCN1C(=NCCOC)N[C@@H](CCc2ccccc2)[C@H](C(=O)OC)[C@H]1C	-1.21
O=C(c1ccc(OC2CCN(CCc3ccccc3)CC2)cc1)N1CCCC(O)C1 (stereo not drawn)	-2.05
CCNC(=O)N(CCOC)CC1CCCN(C2Cc3ccccc3C2)C1 (stereo not drawn)	-22.9
CCCNc1c(NS(=O)(=O)c2ccc(C(C)(C)C)cc2)c(=O)oc2ccccc12	10.8
CC(C(=O)Nc1cccc(S(=O)(=O)N2CCOCC2)c1)N1CCN(C)CC1 (stereo not drawn)	-5.23
c1ccc(-c2nc(CSc3nnc(-c4cccs4)o3)cs2)cc1	-9.61
CC1=C(C#N)C(NC(=O)C(C)(C)C)(C(F)(F)F)C(=O)N1 (stereo not drawn)	1.3

SMILES	hERG current change (%, negative = inhibition) at 10uM [%]
COc1cc(NC(=O)C2=C(C)OCCS2)c(Cl)cc1C(=O)NCCN1CCN(C)CC1	-47.1
CCOC(=O)C1=C(C)Nc2nc(SC)nn2C1c1ccc(C(=O)OC)cc1 (stereo not drawn)	5.26
CC(=O)N1CCN(c2ccc(NC(=O)c3ccc4ccccc4c3)cc2)CC1	-7.05
NCCCN1CCN(c2ccccc2)CC1	-8.45
Cc1nn(C)cc1C(=O)/C=C/c1ccc([N+](=O)[O-])cc1	-12.4
COc1cc(CN2CCN(c3cccc(C)c3C)CC2)cc([N+](=O)[O-])c1O	23.5
Cl.c1ccc(CCNCc2cccnc2)cc1	-0.175
Cc1ccc(S(=O)(=O)N2CCN(C(=O)c3ccc(S(=O)(=O)N4CCCC4)cc3)CC2)cc1	-6.64
CCOc1ccc(N2C(=O)C3CCCN3C2=O)cc1 (stereo not drawn)	10.1
CCn1cc(CN2CCC(C(=O)Nc3ccc(Oc4cccnc4)cc3)CC2)cn1	-19
COC(=O)C(O)(c1ccc(NC(=O)c2ccco2)c(OC)c1)C(F)(F)F (stereo not drawn)	-6.24
CN1CCN(C2Cc3ccccc3Sc3ccc(Cl)cc32)CC1.O=C([O-])/C=C\C(=O)[O-] (stereo not drawn)	-65.9
COc1cc(CNCc2ccc(OC)cc2OC)cc(OC)c1.O=C(O)C(=O)O	-29.5
O=C(NCCc1c[nH]c2ccccc12)/C(=C\c1cccnc1)NC(=O)c1ccccc1F	-58.5
Cn1cc(P(=O)(N2CCOCC2)N2CCOCC2)cc1P(=S)(N1CCOCC1)N1CCOCC1	16.6
COc1ccc(CC(=O)Nc2c3c(nn2-c2cccc(Cl)c2)CS(=O)(=O)C3)cc1	-51.7
COc1ccc(S(=O)(=O)N2CCC(C(=O)NC3(C)CCS(=O)(=O)C3)CC2)cc1OC (stereo not drawn)	7.87
CN1C(=O)CN=C(c2ccc(Cl)cc2)c2cc(Cl)ccc21	-33.8
CC(C)N(CCCNC(=O)c1ccc(CS(=O)(=O)c2c(Cl)cccc2Cl)o1)Cc1ccccc1	-67.7
Cc1ccc(SCc2cc(=O)[nH]c(N3CCOCC3)n2)cc1	-0.0128
CN(C)S(=O)(=O)c1ccc2nnn(OCC(=O)NC34CC5CC(CC(C5)C3)C4)c2c1	-51.7
